Most compounds without a hit are left out; they make up all but 12% or so of the library.
HP1b chromo inh: HTS for Inhibitors of HP1-beta Chromodomain Interactions with Methylated Histone Tails. actives 0.56% (n = 390,000). Chromobox protein homolog 1 (Homo sapiens), P83916. AID 540317, 2011. Potency, µM (top dose mostly 114 µM), actives largely listed as inhibitors. AlphaScreen HP1-beta / biotin-H3K9me3 peptide binding; further: nearly all actives have a fitted effect of over 70% in size
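HP1-beta protein (50 nM final) preincubated 30 min at room temperature with biotinylated H3(1-18)K9me3 peptide (50 nM) in PBS pH 7.4, 0.01% Tween-20, then compound added for 30 min. AlphaScreen streptavidin donor/nickel chelate acceptor beads (10 ug/mL final), 30 min dark, luminescence read.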
JMJD2A Tudor inh: qHTS Assay for Inhibitors of JMJD2A-Tudor Domain. AlphaScreen JMJD2A-Tudor / H3K4me3 peptide binding. Potency, µM (series often up to 114 µM), usual class: inhibitors. actives 4.4% (n = 390,000). Lysine-specific demethylase 4A (Homo sapiens), O75164; further: nearly all actives have a fitted effect of over 50% in size
PLK1 PBD block: qHTS for Inhibitors of PLK1-PDB (polo-like kinase 1 - polo-box domain): Primary Screen; actives 2.8% (n = 360,000); Plk1 PBD binding of FITC phosphopeptide, fluorescence polarization; Serine/threonine-protein kinase PLK1 (Homo sapiens), P53350; Potency, µM, actives largely listed as inhibitors; further: series mostly up to about 57 µM; nearly all actives have a fitted effect of over 65% in size
PI5P4K alpha inh: qHTS for Inhibitors of phosphatidylinositol 5-phosphate 4-kinase (PI5P4K) | actives 1.2% (n = 330,000) | max response, % | AID 652105, 2013 | Phosphatidylinositol 5-phosphate 4-kinase type-2 alpha (Homo sapiens), P48426 | PI5P4Kalpha enzyme, ADP-Glo luminescence, 60 min; active compounds read low; active means max response of -50% or lower; inconclusive means between -30% and -50%; inactive means -30% or higher; further: value at the top dose of about 77 µM
Target sequence (P48426 whole entry, looked up): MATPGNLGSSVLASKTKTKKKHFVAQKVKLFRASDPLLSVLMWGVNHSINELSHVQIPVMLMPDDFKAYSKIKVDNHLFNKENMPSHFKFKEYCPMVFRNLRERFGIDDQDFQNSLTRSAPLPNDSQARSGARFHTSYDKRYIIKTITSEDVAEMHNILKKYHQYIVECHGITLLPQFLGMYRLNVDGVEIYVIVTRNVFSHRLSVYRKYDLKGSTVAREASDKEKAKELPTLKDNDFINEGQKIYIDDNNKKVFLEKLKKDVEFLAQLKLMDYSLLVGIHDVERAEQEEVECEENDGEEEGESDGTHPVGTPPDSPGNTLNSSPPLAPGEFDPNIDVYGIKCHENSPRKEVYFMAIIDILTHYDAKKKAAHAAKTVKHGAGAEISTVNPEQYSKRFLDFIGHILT
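ADP-Glo luminescence end-point after a 60 min room-temperature kinase reaction. PI5P4Kalpha and substrate in HEPES pH 7.4 buffer with EGTA, 0.1% CHAPS and 5% DMSO; ATP at 5 microM final.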
G9a block: qHTS Assay for Inhibitors of Histone Lysine Methyltransferase G9a | G9a H3K9 monomethylation, AlphaScreen, 2 h | Potency, µM (top dose mostly 102 µM), most hits filed as inhibitors | actives 8.8% (n = 350,000) | AID 504332, 2011; further: nearly all actives have a fitted effect of over 75% in size
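G9a (20 nM) was preincubated 15 min with compound, then reacted 2 h at room temperature with 500 nM biotin-H3K9 peptide and 20 µM SAM. Monomethyl-H3K9 detected by AlphaScreen using anti-H3K9me1 antibody.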
BAZ2B block: qHTS Assay for Inhibitors of BAZ2B. AlphaScreen BAZ2B-H3K14Ac peptide displacement. Potency, µM (titrated, usually from 114 µM), usual class: inhibitors. actives 4.4% (n = 360,000). AID 504333, 2011; further: nearly all actives have a fitted effect of over 60% in size
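Inhibition is scored as reduced AlphaScreen emission. The BAZ2B/b-H3(5-23)K14Ac complex (50 nM each) in PBS pH 7.4, 0.01% Tween-20 meets compound (up to 110 uM) for 30 min at RT before bead addition.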
Hits are given with their value; . = inactive; ? = inconclusive; / = not tested or not shown; [ ] = another dose, or the depositor's remark. Unless noted, the call rests on the fitted dose curve; in most records, active means well fitted curve in the direction sought with a large enough effect; inconclusive means small, poorly fitted or top-dose-only effect, or another doubt; inactive means no such curve, though single readings can be large; an effect the other way counts as inactive or inconclusive.

SMILES	HP1b chromo inh	JMJD2A Tudor inh	PLK1 PBD block	PI5P4K alpha inh	G9a block	BAZ2B block
COc1ccccc1-n1c(-c2ccco2)n[nH]c1=S	.	22.4µM	.	.	22.4µM	.
O=C(c1csnn1)N1CCC2(CC1)CN(Cc1ccncc1)C2	/	/	/	/	.[12.7 µM]	/
CC(C)OP(=O)(OC(C)C)C(O)c1ccccc1F (centres undefined)	.	.	.	.	.	.
CN1CCC2(CC1)N=C(c1ccc(F)cc1)C(=S)N2	?	31.6µM	?	.	25.1µM	.
Clc1cccc(CNCCc2ccc3c(c2)OCO3)c1	?	28.2µM	.	.	44.7µM	79.4µM
O=C1NC(=O)N(Cc2ccccc2)C(=O)/C1=C/c1cnn(-c2ccccc2)c1	/	/	/	/	5.62µM	?
CCN(CC)C(=O)/C(Cl)=C(\C)OP(=O)(OC)OC	/	/	/	/	.	/
CC(C)c1ccc(N2C(=O)NC(=O)/C(=C\c3cnc(-c4ccccc4)nc3)C2=O)cc1	?	.[11.4 µM]	21.2µM	?	?	.
O=C(O)c1ccc(-n2c(O)c(/C=C3\C=Nc4ccccc43)c(=O)[nH]c2=O)cc1	.	.	9.47µM	?	44.7µM	.
CN1CC(C(=O)c2ccc(Cl)cc2)C(c2ccccc2)C1 (centres undefined)	.	.	.	.	45µM	.
COc1ccc(-c2ccc3c(c2)CN(C(=O)CCc2ccccc2)Cc2cnnn2-3)cc1	/	/	.	.	/	/
CCC1(O)C(=O)OCc2c1cc1n(c2=O)Cc2cc3cc(O)ccc3nc2-1 (centres undefined)	.	?	11.9µM	?	/	/
CN1CCN(Cc2cc(C(C)(C)C)c(O)c(C(C)(C)C)c2)CC1	?	2.24µM	23.8µM	.	8.91µM	?
O=C(Nc1sc2c(c1C(=O)Nc1ccc(Cl)cc1)CCCC2)c1cccs1	.	.	/	/	.	.
C=CC[N+](C)(C)c1ccc(CCC(=O)CCc2ccc([N+](C)(C)CC=C)cc2)cc1	.	.	.	.	16µM	.
CN(C)c1ccc(NC(=O)CN2C(=O)CN=C(c3ccccc3)c3cc(Cl)ccc32)cc1	?	28.2µM	.	.	39.8µM	35.5µM
Cc1ccc(-n2c(=O)[nH]c3ccc(Br)cc3c2=O)cc1	.	.	/	/	.	.
Cc1ccc(-c2nc(CS(=O)CC(=O)NC3CCCC(C)C3C)c(C)o2)cc1 (centres undefined)	.	.	.	.	35µM	.
C[C@@H]1Cc2c(Cl)cc(C(=O)N[C@@H](Cc3ccccc3)C(=O)O)c(O)c2C(=O)O1	/	/	/	/	.	/
C[C@]12CC[C@@H]3c4ccc(O)cc4C(=O)C[C@H]3[C@@H]1CC[C@@H]2O	.	.	.	.	.	?
C[S+](CC[C@H](N)C(=O)O)C[C@H]1O[C@@H](n2cnc3c(N)ncnc32)[C@H](O)[C@@H]1O (some centres undefined)	.	12.6µM	.	.	3.55µM	.
CCOc1ccc(-n2c(-c3cccs3)nc3ccccc3c2=O)cc1	.	.	.	.	.[0.501 µM]	.
Oc1ccc(/C=N/NP(=S)(c2ccccc2)c2ccccc2)c(O)c1O	.	?	10.6µM	-51.2	?	?
COc1ccc2[nH]c(C)c(CCNCc3cccnc3)c2c1	?	7.1µM	.	.	?	20µM
Cc1ccccc1-n1c(O)c(C(c2ccncc2)c2c(O)n(-c3ccccc3C)c(=O)[nH]c2=O)c(=O)[nH]c1=O	.	.	?	.	25.1µM	?
O=C1NC(=S)N(Cc2ccco2)C(=O)/C1=C\c1cccs1	/	/	/	/	3.2µM	/
